{
  "source": "ChEMBL document CHEMBL3988442",
  "about": "“University of Dundee, Small-Polar-MMV Screening Library” (2021)",
  "note": "Among all 48,000 compounds or so, about 13,000 (27%) showed an effect of 50% or more. This is one part of the list.",
  "data": [
    {"system": "Wolbachia pipientis", "test": "Anti-Wolbachia Cell-Based Screen", "assay_type": "functional", "parameters": "scale not given: in the data most compounds retested in dose-response had high values", "details": "5 µM", "units": {"Percent Effect": "%"}, "values": [
      {"smiles": "CC(C)Nc1ncnc2c1CCN(Cc1nccn1C)CC2.O=C(O)C(F)(F)F.O=C(O)C(F)(F)F", "Percent Effect": -25.56},
      {"smiles": "CCN(Cc1csc(C)n1)c1cccc(CO)c1", "Percent Effect": 19.84},
      {"smiles": "O=C(c1cc(C2CC2)on1)N1CCCC(n2cncn2)C1", "note": "(stereo unspecified)", "Percent Effect": 7.01},
      {"smiles": "NC(=O)CCC1CCCN(Cc2cnc(N3CCCCC3)nc2)C1", "note": "(stereo unspecified)", "Percent Effect": 104.2},
      {"smiles": "O=C(O)C(F)(F)F.O=C(c1cccnc1)N1CCC2(CCN(C(=O)N3CCCC3)CC2)C1", "Percent Effect": 121.5},
      {"smiles": "COc1ccc(CNC[C@H]2COCc3nc4cc(F)ccc4n32)cc1", "Percent Effect": -1.545},
      {"smiles": "N#Cc1ccsc1N1CCC(Sc2ncc[nH]2)C1=O", "note": "(stereo unspecified)", "Percent Effect": 95.53},
      {"smiles": "N#Cc1ccsc1NC(=O)CCN1CCn2c(nnc2C2CC2)C1", "Percent Effect": 113.3},
      {"smiles": "O=C(NCCn1cnc(C2CCCC2)cc1=O)NCc1cccs1", "Percent Effect": 5.486},
      {"smiles": "COc1ncc(NS(=O)(=O)c2ccc(F)c(F)c2)c(OC)n1", "Percent Effect": -5.769},
      {"smiles": "O=C(O)C(F)(F)F.c1ccc(CN2CCCn3nnc(Cn4cccc4)c3C2)nc1", "Percent Effect": -7.39},
      {"smiles": "COCC1CN(Cc2ccc(C)o2)Cc2cn(C)nc21.O=C(O)C(F)(F)F.O=C(O)C(F)(F)F", "note": "(stereo unspecified)", "Percent Effect": -19.49},
      {"smiles": "Cc1ccc(OCCNC(=O)C2CCOCC2)c(C)c1", "Percent Effect": -7.551},
      {"smiles": "COCc1nc(C)cc(Nc2ccc3c(c2)CC(=O)N3)n1", "Percent Effect": -4.999},
      {"smiles": "CC1CCc2nc(NC(=O)CN(C)C(=O)c3ccco3)sc2C1", "note": "(stereo unspecified)", "Percent Effect": 6.016},
      {"smiles": "COc1ccc(F)cc1C(=O)Nc1nnc(C)s1", "Percent Effect": 1.67},
      {"smiles": "O=c1[nH]c(-c2ccc(F)cc2)nc2c1CCNC2", "Percent Effect": -26.62},
      {"smiles": "O=C(CN1CCOCS1(=O)=O)NCc1ccccc1", "Percent Effect": -2.644},
      {"smiles": "COc1cccc(CN2CCc3nc(C(N)=O)sc3CC2)c1.O=C(O)C(F)(F)F", "Percent Effect": 8.884},
      {"smiles": "O=C(Cc1cccc(F)c1F)NS(=O)(=O)c1ccc(Cl)cc1F", "Percent Effect": 16.65},
      {"smiles": "COc1ccccc1CNc1cnn(CC(F)F)c1", "Percent Effect": 103.3},
      {"smiles": "CCc1nsc(N2CCCN(C(=O)c3ccc(CC)o3)CC2)n1", "Percent Effect": 0.3515},
      {"smiles": "Cc1noc(C)c1CC(=O)NCCN1CCN(S(C)(=O)=O)CC1", "Percent Effect": -3.578},
      {"smiles": "CC(=O)N1CCNCC1c1cccc(C(=O)N(C)C)c1", "note": "(stereo unspecified)", "Percent Effect": -10.2},
      {"smiles": "Cc1nc2c(c(NCc3ccc(-c4ccccn4)s3)n1)CCNCC2", "Percent Effect": 3.518},
      {"smiles": "Cc1noc([C@]23COC[C@H]2CN(C(=O)N2CCCC2)C3)n1", "Percent Effect": 106.7},
      {"smiles": "O=C1NCC2(CCCN(C(=O)Nc3ccc4scnc4c3)CC2)O1", "note": "(stereo unspecified)", "Percent Effect": -9.08},
      {"smiles": "C1CC(c2noc(C3CC3)n2)CN(Cc2noc(C3CC3)n2)C1", "note": "(stereo unspecified)", "Percent Effect": 0.1706},
      {"smiles": "CCc1nc(CN(CC(N)=O)C(C)C)cs1", "Percent Effect": -5.873},
      {"smiles": "CCS(=O)(=O)N1CCC(c2nnc(Cn3cccn3)n2C2CC2)CC1", "Percent Effect": -1.644},
      {"smiles": "CCN(CC1CCCO1)C(=O)Nc1ccc(F)cc1OC", "note": "(stereo unspecified)", "Percent Effect": -0.9971},
      {"smiles": "CCNC(=O)COc1cc(CC)c2c(C)nn(-c3ccc(C)cc3)c2n1", "Percent Effect": 126.5},
      {"smiles": "CCCN(CCOC)c1nc(C)nc2sccc12", "Percent Effect": -21.15},
      {"smiles": "CCOc1ccc(-c2ccnc(C)n2)cc1C(=O)O", "Percent Effect": -6.535},
      {"smiles": "Cc1cc(C2CCCN2C(=O)c2cc3c(s2)CCC3)on1", "note": "(stereo unspecified)", "Percent Effect": 4.731},
      {"smiles": "O=C([C@H]1CCCO1)N1Cc2nccn2CC(COc2cccnc2)C1", "note": "(stereo partly specified)", "Percent Effect": 99.26},
      {"smiles": "N#Cc1ccc(CN2CCOCC2)cc1", "Percent Effect": 91.68},
      {"smiles": "CC(=O)N1CCCC1c1nnn2cc(-c3ccncc3)ccc12.O=C(O)C(F)(F)F", "note": "(stereo unspecified)", "Percent Effect": 7.793},
      {"smiles": "CN(C)C(C(=O)Nc1nccs1)c1c(F)cccc1Cl", "note": "(stereo unspecified)", "Percent Effect": -1.745},
      {"smiles": "CCOC(=O)C1CCN(C(=O)c2cc(F)ccc2-n2cnnn2)CC1", "Percent Effect": 122.3},
      {"smiles": "CN(C)C1CCN(C(=O)c2cc3c(s2)CCN3C(=O)C2CC2)CC1.O=C(O)C(F)(F)F", "Percent Effect": -3.085},
      {"smiles": "CCn1nc(C)cc1C(=O)Nc1cc(F)ccc1OCC1CCCO1", "note": "(stereo unspecified)", "Percent Effect": -4.642},
      {"smiles": "Cc1occc1C(=O)N1C[C@H]2CCCC(OCc3cccnc3)[C@H]2C1.O=C(O)C(F)(F)F", "note": "(stereo partly specified)", "Percent Effect": -5.108},
      {"smiles": "c1cc(-c2cc(C3CCN(Cc4cncnc4)C3)ccn2)ccn1", "note": "(stereo unspecified)", "Percent Effect": -7.458},
      {"smiles": "CC(CCc1ccc(O)cc1)NC1CCN(S(C)(=O)=O)CC1", "note": "(stereo unspecified)", "Percent Effect": 7.002},
      {"smiles": "COc1ccccc1N1CCCC(Nc2ncccn2)C1=O", "note": "(stereo unspecified)", "Percent Effect": -13.39},
      {"smiles": "O=C1CCNc2ncc(-c3cccc(Cl)c3)cc2CN1C1CC1", "Percent Effect": 104.4},
      {"smiles": "CCCc1cc(CNC(=O)Cc2cc(C)no2)on1", "Percent Effect": 0.033},
      {"smiles": "Cc1nn(C(C)C)c(C)c1NC(=O)c1ccc(F)cc1", "Percent Effect": -6.824},
      {"smiles": "CCCN(CC1COc2ccccc2O1)C(=O)C1=NN(C)C(=O)CC1", "note": "(stereo unspecified)", "Percent Effect": -3.876},
      {"smiles": "Cc1cc(C)n(CCN2CCOC(CNc3cccnn3)C2)n1", "note": "(stereo unspecified)", "Percent Effect": 103.1},
      {"smiles": "COc1cc(F)ccc1-c1nc2c([nH]1)c(C1CC1)nn2C", "Percent Effect": 1.853},
      {"smiles": "Cc1cc(C)nc(NC(C)Cc2cnccn2)n1", "note": "(stereo unspecified)", "Percent Effect": -26.5},
      {"smiles": "O=C(NCCN1CCCC1)c1ccc2c(-c3nccs3)noc2c1", "Percent Effect": 3.961},
      {"smiles": "CCOc1cc(/C=C/c2ncc(C(=O)O)s2)cc(Br)c1OC", "Percent Effect": 120.5},
      {"smiles": "CC(=O)N1CCCC(c2nccnc2Nc2nc(C)cc(C)n2)C1", "note": "(stereo unspecified)", "Percent Effect": 92.16},
      {"smiles": "Cc1cc(CN(C)C(=O)C2CCCN(C(=O)c3cccs3)C2)no1", "note": "(stereo unspecified)", "Percent Effect": -2.385},
      {"smiles": "CC(CN1CCCC1)C(=O)N1CCC(c2nccn2CC2CC2)CC1", "note": "(stereo unspecified)", "Percent Effect": -20.21},
      {"smiles": "COCCN(C)CCN1CC2(CCN(C3CCCCC3)CC2)OC1=O", "Percent Effect": 5.41},
      {"smiles": "Cc1nn(C)c(Cl)c1C1CCCN1C(=O)c1cc(Cl)c[nH]1", "note": "(stereo unspecified)", "Percent Effect": 15.12},
      {"smiles": "N#Cc1cccnc1Oc1cc(F)c(CN2CCCC2)c(Cl)c1", "Percent Effect": 85.58},
      {"smiles": "CNS(=O)(=O)c1ccsc1C(=O)OC", "Percent Effect": 1.281},
      {"smiles": "Cc1cnc(C(=O)N2Cc3ncn(C)c3C(COCC(C)C)C2)cn1.O=C(O)C(F)(F)F", "note": "(stereo unspecified)", "Percent Effect": 101.6},
      {"smiles": "CN(C)C1Cc2ccccc2N(S(=O)(=O)c2cccc(C#N)c2)C1", "note": "(stereo unspecified)", "Percent Effect": -17.15},
      {"smiles": "CNC(=O)CS(=O)(=O)C1CCN(S(=O)(=O)c2cccnc2)CC1", "Percent Effect": 10.97},
      {"smiles": "COc1ccc(C(=O)N(C)Cc2cc(C)on2)c(F)c1", "Percent Effect": 9.615},
      {"smiles": "O=C(O)C(F)(F)F.c1coc(CN2CCn3c(COCC4CC4)nnc3C2)c1", "Percent Effect": -16.88},
      {"smiles": "NC(=O)CN1CC[C@@]2(O)CCCC[C@H]2[C@@H]1c1ccc2c(c1)OCO2", "Percent Effect": 128.7},
      {"smiles": "Cc1nc(C)n(CC2CN(CCc3cccs3)CCO2)n1", "note": "(stereo unspecified)", "Percent Effect": -47.87},
      {"smiles": "Cc1oc(C)c(C(=O)NS(=O)(=O)c2ccc3c(c2)OCCCO3)c1C", "Percent Effect": 0.6682},
      {"smiles": "CNC(=O)[C@@H]1CCO[C@@H]2CCN(CCc3ccccc3)C[C@H]21.O=C(O)C(F)(F)F", "Percent Effect": 100.2}
    ]}
  ]
}
